Only some compounds are listed: those with a hit (about 1.2% of all), similar ones and a draw of the others.
VLA-4 inh: inhibition in a human VLA-4 binding assay; VLA-4 expressing cells, ligand binding flow cytometry; inhibition, % (about 7 µM as worked out from the volumes in the protocol); 0.2% of 330,000 active; AID 2557; in the data active means inhibition above about 50%
p-CIP stab down: lowers stability of the mouse p/CIP coactivator protein; F442A p/CIP-EGFP cells, EGFP fluorescence, 16 h; Q05BA5; 0.01% of 290,000 active; decrease of EGFP signal, % at 10 µM; AID 1984;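 active means EGFP signal decrease of at least 30% at 10 µM or well 3 SD below plate mean, unless failing retest; inactive means the rest, including hits failing retest or dose response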
Target sequence (Q05BA5 1-1403): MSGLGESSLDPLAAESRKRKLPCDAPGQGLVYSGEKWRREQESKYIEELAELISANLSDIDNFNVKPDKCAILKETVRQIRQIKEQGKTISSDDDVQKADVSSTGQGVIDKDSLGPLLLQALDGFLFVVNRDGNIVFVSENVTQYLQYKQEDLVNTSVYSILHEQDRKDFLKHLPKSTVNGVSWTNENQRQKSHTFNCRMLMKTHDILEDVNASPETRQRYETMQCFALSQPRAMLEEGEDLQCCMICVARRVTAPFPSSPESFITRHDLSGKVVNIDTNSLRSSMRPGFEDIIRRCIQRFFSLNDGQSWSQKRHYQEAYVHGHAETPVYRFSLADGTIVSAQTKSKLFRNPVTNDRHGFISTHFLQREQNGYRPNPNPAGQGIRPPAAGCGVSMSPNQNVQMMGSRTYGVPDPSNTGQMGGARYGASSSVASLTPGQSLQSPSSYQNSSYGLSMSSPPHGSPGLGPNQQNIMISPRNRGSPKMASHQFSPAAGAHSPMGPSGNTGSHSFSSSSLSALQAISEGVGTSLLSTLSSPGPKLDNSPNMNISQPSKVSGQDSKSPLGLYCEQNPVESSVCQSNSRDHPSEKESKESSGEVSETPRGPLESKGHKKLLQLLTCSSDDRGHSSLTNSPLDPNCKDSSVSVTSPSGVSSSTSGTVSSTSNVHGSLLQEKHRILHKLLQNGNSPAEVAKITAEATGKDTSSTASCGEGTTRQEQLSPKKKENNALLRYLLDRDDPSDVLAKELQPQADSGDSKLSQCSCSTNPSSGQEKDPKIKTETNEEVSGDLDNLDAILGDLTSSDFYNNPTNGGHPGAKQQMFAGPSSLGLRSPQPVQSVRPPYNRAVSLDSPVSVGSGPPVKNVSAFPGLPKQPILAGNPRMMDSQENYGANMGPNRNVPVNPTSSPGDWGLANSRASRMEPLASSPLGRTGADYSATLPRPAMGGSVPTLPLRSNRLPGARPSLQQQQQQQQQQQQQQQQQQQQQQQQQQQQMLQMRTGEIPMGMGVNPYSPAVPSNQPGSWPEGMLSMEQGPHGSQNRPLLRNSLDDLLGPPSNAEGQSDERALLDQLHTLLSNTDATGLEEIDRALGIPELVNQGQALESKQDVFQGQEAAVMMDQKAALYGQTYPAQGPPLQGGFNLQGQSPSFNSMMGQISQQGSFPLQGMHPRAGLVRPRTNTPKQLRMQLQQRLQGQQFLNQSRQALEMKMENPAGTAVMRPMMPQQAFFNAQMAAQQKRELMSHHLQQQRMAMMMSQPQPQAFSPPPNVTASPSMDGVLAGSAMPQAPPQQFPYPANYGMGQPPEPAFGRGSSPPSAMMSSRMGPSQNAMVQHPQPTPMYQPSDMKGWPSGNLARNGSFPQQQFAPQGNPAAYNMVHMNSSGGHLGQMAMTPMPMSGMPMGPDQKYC
GPR7 antagonist: human neuropeptides B/W receptor 1 antagonism; P48145; GPR7-expressing cells, fluorescence antagonist assay; inhibition, % at 4.4 µM; 1.1% of 290,000 active; in the data active means inhibition above about 16%, passing the limit was not always enough;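 further: cells stimulated with the agonist NPW; 0% = agonist with vehicle and 100% = vehicle without agonist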
JMJD2C inh: inhibitors of human GASC-1 (JMJD2C) demethylase; inhibition, % at 2.35 µM; 0.069% of 330,000 active; GST-JMJD2C(1-420) H3K9me3 demethylation, DELFIA europium;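 active means more than half of a compound's replicate wells show inhibition beyond 50%, single wells judged on their own value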;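 further: signal counts dimethyl H3K9 product captured on neutravidin plate; 0% = median of DMSO wells and 100% = 0.3 times that DMSO median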
GPR7 antag conf: confirmation of human GPR7 antagonists. shares compounds with GPR7 antagonist. GPR7-expressing cells, calcium fluorescence antagonist mode. inhibition, % at 4.4 µM. 52% of 2,400 active. AID 1952; in the data active means inhibition above about 24%;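 further: stimulated with the GPR7 agonist NPW; 0% = agonist plus vehicle and 100% = vehicle alone without agonist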
MCHR1 antag: counter-screen for GPR7 antagonists: antagonists of human MCHR1 | 62% of 2,400 active | inhibition, % at 4.4 µM | MCHR1-expressing cells, fluorescence antagonist assay | shares compounds with GPR7 antagonist; in the data active means inhibition above about 22%;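 further: 0% = vehicle with agonist and 100% = vehicle without agonist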
Numbers without * were called inactive; nt = not tested or not shown.

SMILES	VLA-4 inh	p-CIP stab down	GPR7 antagonist	JMJD2C inh	GPR7 antag conf	MCHR1 antag
CC(=O)c1cn(CC(=O)Nc2cccc(C)c2C)c2ccccc12	12	-36	11	17	nt	nt
COCCN=C1N[C@@H](c2cccc(C(F)(F)F)c2)C(C(=O)OC)=C(C)N1Cc1ccccc1	39	-5	nt	-4	nt	17
O=C(Cn1nnc(-c2ccccc2Cl)n1)N1CCN(S(=O)(=O)c2ccc(Cl)cc2)CC1	1	-10	16*	0	nt	nt
O=C1c2ccc(-c3ccc4c(c3)C(=O)N(CCO)C4=O)cc2C(=O)N1CCO	-4	-13	0	3	nt	nt
COc1ccc2ccccc2c1CNC(C)c1ccccc1 (stereo not drawn)	5	1	3	21	nt	nt
CN(C)S(=O)(=O)n1cc(/C=C(\NC(=O)c2ccccc2Cl)C(=O)N2CCCC2)c2ccccc21	-1	-3	31*	1	10	34*
O=[N+]([O-])c1nn(-c2ccc3c(c2)OCCO3)n(O)c1=Nc1ccccc1	17	-3	1	9	nt	nt
CCN(c1ccccc1)S(=O)(=O)c1ccc(C(=O)Nc2ccncc2)cc1	0	nt	nt	5	nt	nt
Cc1cc(NC(=O)COc2cccc3cccnc23)no1	nt	-16	-18	14	nt	nt
CCN1CCN(C(=O)C(C)Nc2ccc(OC)cc2OC)CC1 (stereo not drawn)	-5	-17	-5	-17	nt	nt
CN1CCN(C(=O)c2cccc(S(=O)(=O)N3CCCC3)c2)CC1	41	nt	nt	3	nt	nt
Cc1cc(C)nc(CCNC(=O)c2cc(COc3ccccc3)on2)n1	-2	12	27*	-13	3	-1
COc1cc(NC(=O)CN2CCN(S(=O)(=O)c3ccc(C(C)C)cc3)CC2)cc(OC)c1	16	2	-5	-1	nt	nt
COc1ccccc1CNS(=O)(=O)c1ccc(Cl)s1	4	-10	23*	-20	2	10
COc1ccc(C(c2nnnn2C2CCCCC2)N2CCN(c3ccc(OC)cc3)CC2)cc1 (stereo not drawn)	16	-2	-10	22	nt	nt
CCOC(=O)N/N=C/c1cn(CCCOc2ccc(C)cc2)c2ccccc12	18	-18	11	0	nt	nt
COc1cc2ccccc2cc1C(=O)N(CCN(C)C)c1nc2ccc(Br)cc2s1	6	-13	26*	-13	29*	36*
O=C(Nc1ccc(F)cc1)c1nn(-c2ccccc2)c(=O)cc1Cl	nt	-8	46*	13	nt	nt
COc1cc2ccccc2cc1C(=O)N(CCN(C)C)c1nc2c(F)cc(F)cc2s1	0	-11	-4	16	nt	nt
CCCCNC(=NCc1cccc(C(F)(F)F)c1)Nc1ccccc1	8	-4	44*	1	49*	31*
CC(C)CCCN1C(Nc2ccccc2)=NC[C@@H]1Cc1ccccc1	15	-10	36*	-19	31*	24*
CN1CCN(C(=S)c2cn(CCOc3ccccc3F)c3ccccc23)CC1	15	-15	11	16	nt	nt
Cc1cccc(OCC(O)Cn2c(=N)n(Cc3ccccc3)c3ccccc32)c1 (stereo not drawn)	18	-6	31*	-23	36*	69*
COC(=O)c1ccc(NC(=O)CCC(=O)c2ccc(F)cc2)cc1	15	2	-8	-9	nt	nt
FC(F)(F)c1cccc(Cn2c3[n+](c4ccc(C(F)(F)F)cc42)CCCCC3)c1	12	-1	24*	11	24*	18
SMILES	VLA-4 inh	p-CIP stab down	GPR7 antagonist	JMJD2C inh	GPR7 antag conf	MCHR1 antag
Cc1nc(Cl)c2c(n1)N(CC(N)=O)C(=O)CO2	4	-4	-7	-13	nt	nt
COc1ccc(CNC(=O)C/C(C)=N/NC(=O)c2ccc(OC)cc2OC)cc1	12	-12	9	4	nt	nt
COc1cc(O)c(C(CC(=O)N2CCOCC2)c2cc(OC)c(OC)c(OC)c2)c(OC)c1 (stereo not drawn)	nt	-6	nt	6	nt	nt
O=C(NC1CCCCC1)C(c1ccccc1)N(Cc1ccco1)C(=O)Cn1cnc2ccccc21 (stereo not drawn)	nt	-16	22*	1	17	14
Cc1ccccc1C(=O)N1CCN=C1SCc1ccc([N+](=O)[O-])cc1	-1	-10	41*	1	26*	29*
COC(=O)c1ccc2c(=O)n(CCN3CCOCC3)c(SCC(=O)NCc3ccccc3)nc2c1	-5	3	-22	1	nt	nt
CCOCCCNC(=S)N1C2CCC1CC(NC(=O)Nc1ccc(C(=O)OCC)cc1)C2 (stereo not drawn)	10	-8	26*	8	-7	2
COc1ccc(CNC(=O)CSc2nnc(C)c(=O)[nH]2)cc1	6	-23	25*	2	-6	0
O=C(c1cnccn1)N(Cc1ccco1)C1(C(=O)NC2CCCC2)CCCCC1	5	-1	40*	-30	31*	16
C[C@H](CO)N1C[C@H](C)[C@@H](CN(C)S(=O)(=O)c2cccs2)Oc2c(NS(=O)(=O)c3ccccc3)cccc2C1=O	-6	nt	nt	-3	nt	nt
O=c1c(O)c(-c2cccs2)oc2ccccc12	-6	-264	0	21	nt	nt
Cc1cccc2cc(CN(CCCN(C)C)C(=S)NCCc3ccccc3)c(=O)[nH]c12	15	2	31*	59	49*	30*
COc1ccc(NC(=O)Nc2nc(C)cc(C)n2)c(OC)c1	1	1	4	-12	nt	nt
CC(CCN1C(Nc2ccccc2)=NC[C@@H]1C)c1ccccc1 (stereo partly drawn)	-3	-8	2	-8	nt	nt
O=C(CSc1nnc(-c2cccs2)n1Cc1ccccc1)NCc1ccc2c(c1)OCO2	14	-7	2	9	nt	nt
O=C1N(c2ccccc2)C[C@@H]2C[C@@H](c3cc4ccccc4o3)N3CCC[C@@]123	nt	-21	25*	-13	23	15
COC(=O)CNC(c1ccccc1)c1cc(C)ccc1NC(=O)c1cccc(Cl)c1 (stereo not drawn)	4	-8	24*	11	nt	nt
Cn1c(-c2ccccc2)c(/C=N/NC(=O)c2cccnc2)c2ccccc21	5	-1	0	62	nt	nt
Cc1ccc(NC(=O)C2CCN(S(=O)(=O)c3ccc4c(c3)C(C)(C)C(=O)N4C)CC2)c(C)c1	18	0	30*	-11	-1	4
CC1CCCCN1CCCNC(=O)CN1C(=O)c2cccnc2Oc2ccccc21 (stereo not drawn)	-3	-8	-5	-16	nt	nt

From PubChem BioAssay
